{"source": "PubChem BioAssay AID1851", "about": "(National Center for Advancing Translational Sciences (NCATS), 2009)", "note": "“And” between values parts separate entries of the source, which are not always exact repeats. Equal entries are not always repeated. About 5,800 (36%) of roughly 16,000 compounds were called active. Not shown: some 23% with an inconclusive outcome. This is one part of the list. Unmarked numbers belong to inactive results. Calls follow the shape of the dose curve; as a rule, active = well fitted curve in the direction sought with a large enough effect; inconclusive = small, poorly fitted or top-dose-only effect, or effect the other way; inactive = no such curve, though single readings can be large or run the other way. % is scaled to controls: 0 for no effect and ±100 for the full control effect.", "data": [{"target": "Cytochrome P450 2C19 (Homo sapiens) (UniProt P33261)", "sequence (P33261 whole entry, looked up)": "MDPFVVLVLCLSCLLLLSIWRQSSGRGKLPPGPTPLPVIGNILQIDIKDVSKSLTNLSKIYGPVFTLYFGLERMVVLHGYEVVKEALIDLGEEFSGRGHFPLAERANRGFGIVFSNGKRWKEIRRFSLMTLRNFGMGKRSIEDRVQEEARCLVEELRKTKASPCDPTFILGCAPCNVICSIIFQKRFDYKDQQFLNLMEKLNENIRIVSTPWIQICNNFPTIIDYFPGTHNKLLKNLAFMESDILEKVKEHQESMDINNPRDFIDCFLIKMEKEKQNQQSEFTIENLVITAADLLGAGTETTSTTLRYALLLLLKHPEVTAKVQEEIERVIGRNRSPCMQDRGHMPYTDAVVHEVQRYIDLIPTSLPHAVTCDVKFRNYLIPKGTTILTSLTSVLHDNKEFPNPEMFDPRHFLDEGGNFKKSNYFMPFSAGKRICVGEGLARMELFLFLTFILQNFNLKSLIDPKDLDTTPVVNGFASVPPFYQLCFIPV", "assay": "Cytochrome panel assay with activity outcomes", "conditions": "recombinant CYP, pro-luciferin dealkylation, luminescence, p450-cyp2c19; series mostly up to 57.1 µM; activity, negative = inhibition: at the top concentration", "values": [{"smiles": "CC1=NNC(=S)NCCCN2CCN(CCCNC(=S)NN=C(C)C=NNC(=S)NCCCN3CCN(CCCNC(=S)NN=C1)CC3)CC2", "activity, negative = inhibition": "27% [at 11.4 µM]"}, {"smiles": "Cc1cc(NC(=O)c2cc(C(C)C)on2)no1", "AC50": "14.1 µM (active)"}, {"smiles": "Cc1ccnn2cc3c(=O)n(C)c(=O)n(C)c3c12", "activity, negative = inhibition": "-27.3%"}, {"smiles": "Cc1ccccc1OCC(=O)NC(=S)Nc1ccc(N2CCOCC2)c(Cl)c1", "activity, negative = inhibition": "-29.7%"}, {"smiles": "CCC(=O)N[C@@H]1CCc2cccc(OC)c2C1", "activity, negative = inhibition": "-5.91%"}, {"smiles": "FC(F)(F)c1ccccc1-c1ccc2ncnc(NC3CC3)c2c1", "AC50": "2 µM (active)"}, {"smiles": "O[C@H](CNc1ccccn1)c1ccccc1", "activity, negative = inhibition": "-7.78% [at 11.4 µM]"}, {"smiles": "COc1cccc(Cn2c(=O)c(-c3cccc(C#N)c3)nc3cnc(OC)nc32)c1", "AC50": "10 µM (active)"}, {"smiles": "C(=N\\N1CCN(C2c3ccccc3-c3ccccc32)CC1)/c1cccnc1", "AC50": "0.251 µM (active)"}, {"smiles": "Cc1ccc(S(=O)(=O)NCCn2c(C)cc3ccccc32)cc1", "AC50": "1 µM (active)"}, {"smiles": "Cc1ccc(NC(=O)/C(=C\\c2ccc3c(c2)OCO3)NC(=O)c2ccco2)cc1", "activity, negative = inhibition": "-26.4%"}, {"smiles": "CC(C)Cn1c(N)c(C(=O)CSc2ccc3c(c2)OCCO3)c(=O)n(C)c1=O", "AC50": "2.51 µM (active)"}, {"smiles": "COc1ccc(S(=O)(=O)N(CCc2ccccc2)CC(=O)N2CCOCC2)cc1", "AC50": "10 µM (active)"}, {"smiles": "Nc1nc(N)nc(CC(=O)O)n1", "activity, negative = inhibition": "-6.24% [at 11.4 µM]"}, {"smiles": "Nc1nc2c(ncn2[C@@H]2C=C[C@@H](CO)C2)c(=O)[nH]1", "activity, negative = inhibition": "-3.48% [at 11.4 µM]"}, {"smiles": "COCCCN=CC1=C(O)CC(C)(C)CC1=O", "activity, negative = inhibition": "-18.8%"}, {"smiles": "CCN1C(=O)[C@@H]2[C@H]3C(=CC[C@@H]2C1=O)C1(OCCCO1)[C@H]1O[C@@H]1[C@H]3O", "AC50": "1.58 µM (active)"}, {"smiles": "O=C(CCN1CCCCC1)c1csc2ccccc12", "activity, negative = inhibition": "-22.7% [at 11.4 µM]"}, {"smiles": "COc1ccc(C(=O)NC(=S)NC(C)(C)C)cc1Br", "AC50": "3.55 µM (active)"}, {"smiles": "Cc1cc(Br)ccc1NCc1ccccn1", "AC50": "0.251 µM (active)"}, {"smiles": "CN1c2ccccc2C(C)(C)C12C=Nc1c(cc(N3CCOCC3)c3ccccc13)O2", "note": "(stereo unspecified)", "AC50": "3.55 µM (active)"}, {"smiles": "NC(=Nc1ccccc1)NC(=O)c1nc(Cl)c(N)nc1N", "activity, negative = inhibition": "-2.55%"}, {"smiles": "Cc1c2c(nc3ccccc13)-c1cccc(=O)n1C2", "activity, negative = inhibition": "-10.1%"}, {"smiles": "Nc1ncnc2c1nc(Br)n2[C@@H]1O[C@H]2COP(=O)(O)O[C@@H]2[C@H]1O", "activity, negative = inhibition": "10.5%"}, {"smiles": "c1nc(NC2CCNCC2)c2cc(-c3ccc4c(c3)OCO4)ccc2n1", "activity, negative = inhibition": "-26.1%"}, {"smiles": "Cc1ccc(S(=O)(=O)NCC(=O)N(CC(=O)NCc2ccco2)Cc2cccs2)cc1", "AC50": "14.1 µM (active)"}, {"smiles": "CN(C)CCNS(=O)(=O)N(C)C", "activity, negative = inhibition": "0.116% [at 11.4 µM]"}, {"smiles": "C[C@@H](C(=O)Nc1ccc2ccccc2c1)[C@@H]1C[C@@]1(C)[C@@H](NC(=O)Oc1ccc(F)cc1)c1ccccc1", "activity, negative = inhibition": "-43.6%"}, {"smiles": "COc1ccccc1NC(=O)CN1CCN(C2c3ccccc3-c3ccccc32)CC1", "AC50": "0.708 µM (active)"}, {"smiles": "C=CCNC(=O)C1CCN(S(=O)(=O)CC)CC1", "activity, negative = inhibition": "-20.8%"}, {"smiles": "CN(C)C(=O)Oc1cccc([N+](C)(C)C)c1", "activity, negative = inhibition": "42.9%"}, {"smiles": "COc1ccc(C(=O)N2CCC3(CC2)CCN(C(c2ccccc2)c2ccccc2)CC3)cc1", "AC50": "inactive"}, {"smiles": "CCOC(=O)CCN1C(=O)[C@H]2[C@H]3[C@H](O)[C@H](O)C/C(=N/OC[C@@H](O)COCc4ccco4)[C@@H]3CC[C@@H]2C1=O", "activity, negative = inhibition": "40.5% [at 11.4 µM]"}, {"smiles": "COc1ccc(C(=O)Nc2ccc(Cl)cc2C(=O)NCCN2CCOCC2)cc1", "AC50": "10 µM (active)"}, {"smiles": "CCC(C)NC(=O)c1c(C)cc(=O)oc1C", "note": "(stereo unspecified)", "activity, negative = inhibition": "41.3%"}, {"smiles": "COc1ccccc1CN1CC[C@@]2(CCCN(S(C)(=O)=O)C2)C1", "activity, negative = inhibition": "-26.4%"}, {"smiles": "O=c1cnc2cnc(N3CCOCC3)nc2n1Cc1ccc(F)cc1", "AC50": "3.98 µM (active)"}, {"smiles": "COc1ccc2[nH]cc(CCNc3ncnc4ccc(-c5ccccc5CN(C)C)cc34)c2c1", "AC50": "inactive"}, {"smiles": "COc1ccccc1-c1nc(NC2CC2)c2ccccc2n1", "activity, negative = inhibition": "-15.4%"}, {"smiles": "O=C(O)CN1CCN(Cc2ccc(F)cc2Cl)C1=O", "AC50": "5.01 µM (active)"}, {"smiles": "Cc1cc(C(F)(F)F)n2nc(-c3cnn(C)c3C(F)(F)F)c(Cl)c2n1", "AC50": "1.78 µM (active)"}, {"smiles": "O=C(COc1ccc2ccccc2c1Br)NNC(=O)Nc1ccccc1", "AC50": "3.55 µM (active)"}, {"smiles": "CN(C)c1ncc2nc(CCc3ccccc3)c(=O)n(Cc3cccs3)c2n1", "AC50": "6.31 µM (active)"}, {"smiles": "COC(=O)[C@@]1(Cc2ccc(OC)cc2)[C@H]2c3cc(C(=O)N4CCCC4)n(Cc4cc(F)cc5c4OCOC5)c3C[C@H]2CN1C(=O)c1ccccc1", "AC50": "7.94 µM (active)"}, {"smiles": "C/C(=C\\C1CCCCC1)C(NC(=O)c1ccc(C(F)(F)F)cc1)c1ccc(-c2ccccc2)cc1", "note": "(stereo unspecified)", "activity, negative = inhibition": "1.59%"}, {"smiles": "COC(=O)Cn1cnc(=O)c(C#N)c1/C=C/N(C)C", "activity, negative = inhibition": "-16.4%"}, {"smiles": "Cc1nn(C)c(Cl)c1S(=O)(=O)N[C@@H](c1ccccc1)[C@]1(C)C[C@H]1[C@@H](C)C(=O)Nc1ccc2ccccc2c1", "activity, negative = inhibition": "-25.4%"}, {"smiles": "C=CCNCCOCCOc1ccc(C)cc1[N+](=O)[O-]", "activity, negative = inhibition": "-79.6%"}, {"smiles": "O=C(Nc1ccccc1Cl)c1ccn[nH]1", "activity, negative = inhibition": "14.8%"}, {"smiles": "N[C@H](CCC(=O)NCS(=O)(=O)O)C(=O)O", "activity, negative = inhibition": "-6.82%"}, {"smiles": "C[C@@]1(C(NC(=O)c2cccs2)c2ccc(-c3ccccc3)cc2)C[C@H]1C1CCCCC1", "note": "(stereo partly specified)", "activity, negative = inhibition": "-40.8%"}, {"smiles": "O=S(=O)(CC(O)COc1ccccc1Cl)c1ccccc1", "note": "(stereo unspecified)", "AC50": "7.08 µM (active)"}, {"smiles": "C#CCN(C)CCCOc1ccc(Cl)cc1Cl", "AC50": "5.01 µM (active) and 2.51 µM (active)"}, {"smiles": "O=C(Nc1cccnc1)c1ccc(COc2cc(Cl)ccc2Cl)o1", "AC50": "2.51 µM (active)"}, {"smiles": "CCc1ccc(N(C(=O)c2csnn2)C(C(=O)NCc2ccccc2)c2ccco2)cc1", "note": "(stereo unspecified)", "AC50": "3.16 µM (active)"}, {"smiles": "Cc1ccc(SCc2nnc(NC(=O)c3ccccc3)s2)cc1", "AC50": "inactive"}, {"smiles": "COc1cc2c(C(=O)N3CCN(C)CC3)c(C)n(-c3ccccc3)c2cc1Br", "AC50": "28.2 µM (active)"}, {"smiles": "CCOC(=O)N/N=C1/C[C@@H](O)[C@@H](O)[C@@H]2[C@@H]3C(=O)N(C4CCCCC4)C(=O)[C@H]3CC[C@H]12", "activity, negative = inhibition": "9.98% [at 11.4 µM]"}, {"smiles": "COCCn1c(=O)c(-c2cc(F)cc(F)c2)nc2cnc(Oc3cccc(Cl)c3)nc21", "activity, negative = inhibition": "-3.94%"}, {"smiles": "O=C(Cc1ccc(Cl)cc1)N1CCN(C(=O)c2ccco2)CC1", "AC50": "7.94 µM (active)"}, {"smiles": "C=CCOc1cccc(CNn2cn[nH]c2=S)c1", "AC50": "7.94 µM (active)"}]}]}
